# Screens from PubChem.
# SRC2 TRFRET art: flags TR-FRET format artefacts in PPARgamma SRC-2 recruitment agonist screen; AID 1049; TR-FRET ratio at 8 µM; TR-FRET artefact counter-screen; stronger effect = higher value; hit rate 0.4% among 200,000; in the data active means TR-FRET ratio above about 2000
# SRC1 TRFRET art: TR-FRET artefact, counter-screen to PPARgamma/SRC-1 agonist assay; TR-FRET detection artefact counter-screen, emission ratio; stronger effect = higher value; TR-FRET ratio at 8 µM; hit rate 0.34% among 99,000; AID 1051; in the data active means TR-FRET ratio above about 2300
# PPARg SRC3 recr: PPARgamma-driven SRC-3 recruitment agonism. biochemical PPARgamma/SRC-3 coactivator recruitment assay. hit rate 0.26% among 200,000. activation, % at 8 µM. P37231; in the data active means activation above about 23%
# SRC3 TRFRET art: TR-FRET artefact, counter-screen to PPARgamma/SRC-3 agonist assay | PPARgamma/SRC-3 format; stronger effect = higher value | TR-FRET ratio at 8 µM | hit rate 0.39% among 99,000 | AID 1048; in the data active means TR-FRET ratio above about 2000
# PPARg SRC-2 ag: promotes SRC-2 coactivator recruitment by human PPARgamma; hit rate 0.34% among 200,000; P37231; PPARgamma LBD-SRC-2 recruitment, biochemical; activation, % at 8 µM
# PPARg SRC1 recr: agonists of human PPARgamma SRC-1 coactivator recruitment. P37231. PPARgamma-SRC-1 coactivator recruitment biochemical assay. activation, % at 8 µM. hit rate 0.41% among 200,000; in the data active means activation above about 19%
# PPARg SRC2 ag: human PPARgamma SRC-2 recruitment agonism, confirmation; shares compounds with PPARg SRC3 recr; biochemical SRC-2 recruitment by PPARgamma; activation, % at 8 µM; hit rate 52% among 790
# PPARg SRC1 conf: human PPARgamma SRC-1 recruitment agonism, confirmation; shares compounds with PPARg SRC3 recr; PPARgamma–SRC-1 coactivator recruitment biochemical assay; activation, % at 8 µM; hit rate 43% among 790; AID 1300; in the data active means activation above about 20%
# PPARg SRC3 conf: human PPARgamma SRC-3 recruitment agonism, confirmation | shares compounds with PPARg SRC3 recr | biochemical PPARgamma-SRC-3 coactivator recruitment, agonist mode | activation, % at 8 µM | hit rate 29% among 790; in the data active means activation above about 24%
# Numbers stand for hits; . = inactive; / = no result given. Only some compounds are listed: those with a hit (about 0.84% of all), similar ones and a draw of the others. Unless noted, no stated cut-off is given here; in the data, active means activation above about 22%; inactive means the rest.
SMILES,SRC2 TRFRET art,SRC1 TRFRET art,PPARg SRC3 recr,SRC3 TRFRET art,PPARg SRC-2 ag,PPARg SRC1 recr,PPARg SRC2 ag,PPARg SRC1 conf,PPARg SRC3 conf
COc1c(F)c(F)c(C(=O)Nc2ccc3oc(-c4ccncc4)nc3c2)c(F)c1F,.,/,74.4,/,.,82.4,71.2,66.1,48.6
CCCC(=O)NC(=S)Nc1ccc(NC(=O)C(C)C)c(OC)c1,.,.,.,.,.,.,/,/,/
COC(=O)c1ccc(NC(=O)CSc2ccccc2)cc1,.,.,.,.,.,.,/,/,/
CC[n+]1ccc(/C=C/c2ccc(N(C)C)cc2)c2ccccc21,4436,4146,125,4546,109,149,160,119,105
COc1cccc(N/C(N)=N/c2nc(CSc3ccccn3)cc(=O)[nH]2)c1,.,.,.,.,.,.,/,/,/
Nc1cc(=O)[nH]c(SCC(=O)Nc2cc(S(=O)(=O)N3CCOCC3)ccc2Cl)n1,.,.,.,.,.,.,/,/,/
Cc1ccc(OCC(=O)N(Cc2ccc(N(C)C)cc2)C2CCS(=O)(=O)C2)cc1 (stereo not given),.,/,.,/,.,21,.,.,.
Cn1c(=O)cc(SCC(=O)N2CCCC2)c2ccc(Cl)cc21,3299,/,86.8,/,87.2,71.6,42.2,29.1,30.3
O=c1c2sccc2nc(SCc2cc(=O)n3cc(Br)ccc3n2)n1Cc1ccccn1,2046,2338,.,2195,23,23,.,.,.
Cn1c(=O)cc(SCC(=O)N2CCOCC2)c2ccc(Cl)cc21,2895,/,82.6,/,62.1,61.1,28.6,.,.
Cc1c(NC(=O)Cn2ccc([N+](=O)[O-])n2)c(=O)n(-c2ccccc2)n1C,.,/,.,/,.,.,/,/,/
CC(=O)N(C)c1ccc(NS(=O)(=O)c2cc(Cl)ccc2Cl)cc1,.,.,.,.,.,.,/,/,/
O=c1c(Cl)c(Cl)cnn1-c1ccccc1,.,.,.,.,.,.,/,/,/
CNC(=S)N1CCN(C(=O)C2CCCO2)CC1 (stereo not given),.,.,.,.,.,.,/,/,/
CCN(CC)S(=O)(=O)c1ccc(C(=O)NCc2ccc3c(c2)cc(C)n3C)cc1,4972,/,48.8,/,75.2,25.9,158.4,120.1,102.4
CC(Sc1nnc(-c2ccc(Cl)cc2Cl)n1Cc1ccccc1)C(=O)Nc1nccs1 (stereo not given),.,/,.,/,.,37,.,28,26
CCn1c(=O)cc(OCC(=O)Nc2cccc(C)n2)c2ccccc21,.,/,.,/,.,.,/,/,/
COc1ccc(C(=O)c2ccc(CC(=O)O)s2)cc1,.,.,.,.,.,.,/,/,/
CNC(=S)N1N=C(c2ccc(Br)cc2)CC1c1ccc(Br)cc1 (stereo not given),3230,/,51,/,28,30,47,37,28
COC(=O)CNc1n[nH]c(=S)[nH]c1=O,4234,/,156.0,/,120.7,99.8,118.7,86.2,82.2
COCCNC(=O)CSc1nc2nn(-c3ccccc3)c(=O)c-2c2n1CCCCC2,.,.,.,.,.,.,/,/,/
Cc1ccnc(NC(=O)CCCOc2cc(=O)n(C)c3ccccc23)c1,.,/,.,/,.,.,/,/,/
N#Cc1ccc(-c2ccc3c(c2)OCO3)nc1SCC(=O)OCc1ccccc1,1976,/,46,/,.,40,51,43,25
CCC(C(=O)NCc1ccco1)N(C(=O)CNS(=O)(=O)c1ccccc1)c1ccccc1C (stereo not given),.,.,.,.,.,.,/,/,/
CCn1c(=O)n(CCOC)c(=O)c2c3c(sc21)CCCC3,.,/,.,/,.,.,/,/,/
SMILES,SRC2 TRFRET art,SRC1 TRFRET art,PPARg SRC3 recr,SRC3 TRFRET art,PPARg SRC-2 ag,PPARg SRC1 recr,PPARg SRC2 ag,PPARg SRC1 conf,PPARg SRC3 conf
O=C(O)CSc1ncnc2c1oc1ccccc12,.,/,.,/,26,19,.,.,.
CCN(CC)c1ccc(NC(=O)CSc2nnc(N)s2)cc1C,.,/,.,/,.,19.6,.,.,.
CCOC(=O)c1sc(=S)n(-c2ccccc2Cl)c1SC,.,/,31,/,31,30,40,36,29
COc1cc(C(=O)NCCC(C)C)ccc1OCc1ccc(Cl)cc1Cl,.,.,47,.,.,48,.,45,38
O=C(COc1ccc2ccccc2c1Br)NNC(=O)Nc1ccccc1,2408,/,26,/,28,21,.,.,.
CCCCCc1cc(O)c2c(C)cc(=O)oc2c1,.,/,.,/,.,18.9,.,.,.
O=C(CSCc1ccccc1)NNC(=S)Nc1cccc(Cl)c1Cl,.,/,.,/,.,.,/,/,/
CS(=O)(=O)c1sc2nc(-c3cccs3)cc(-c3ccccc3)c2c1N,2002,/,.,/,30,22,28,22,.
O=C(Nc1ccccc1C(=O)NCC1CCCO1)c1ccc(Cl)cc1Cl (stereo not given),.,/,.,/,.,22,.,.,.
Cc1ccc(NCCNc2ccc(C)cc2)cc1,.,/,.,/,.,.,/,/,/
C=CCn1c(-c2csc(-c3ccc(OC)c(OC)c3)n2)n[nH]c1=S,2116,.,.,.,23,.,.,.,.
CC1CCCN(C(c2cccs2)c2nnnn2Cc2ccccc2)C1 (stereo not given),.,/,.,/,.,.,/,/,/
COc1cc2c(cc1OC)C1=NC(=O)CN1C(SCc1ccccc1C)=N2,.,/,.,/,26.6,.,28.0,.,.
Nc1nc(-c2c[nH]c3ccccc23)cs1,.,/,35.9,/,.,20.0,21.9,.,.
CCOC(=O)c1[nH]c(C)c(C(=O)OCCOc2cccc(C)c2)c1C,.,.,.,.,.,.,/,/,/
CC(C)Sc1ncnc2c1oc1ccccc12,.,/,38.4,/,33.2,36.4,45.1,32.9,29.8
CSc1cnn(-c2ccccc2)c(=O)c1SC,3988,/,152,/,121,106,99,68,68
CCOC(=O)C1C(=O)NC(SC)=C(C#N)C1c1ccccc1F (stereo not given),.,.,.,.,.,.,/,/,/
O=C(O)c1ccc2c3c(cccc13)C(=O)N(c1ccccc1)C2=O,.,.,.,.,.,.,/,/,/
Cc1ccc(C(=O)CSc2nc(-c3ccccc3)ccc2C#N)cc1,.,.,.,.,.,.,/,/,/
O=C1CN(CC(=O)Nc2cccc(Cl)c2Cl)c2ccccc2N1,.,.,.,.,.,.,/,/,/
O=C(NCc1ccccn1)c1cc(-c2ccccc2)nc2ccccc12,.,.,.,.,.,.,/,/,/
CC(=O)Oc1c(/C=C(\C#N)C(N)=O)[nH]c2ccccc12,.,.,.,.,22,21,22,.,.
C#CCN1C(=O)S/C(=C/C=C/c2ccc(N(C)C)cc2)C1=O,.,.,.,.,.,.,/,/,/
CC(C)NC(=O)COC(=O)c1ccccc1C(=O)c1ccccc1,.,.,.,.,.,.,/,/,/
